22 compounds from PubChem BioAssay (NCATS) can be followed below.

Records with an inconclusive call do not appear. A call without a number means that no potency is given here. The source made the active and inactive calls. The call rests on the fitted dose curve; in most records, active means well fitted inhibition curve with a large enough effect; inconclusive means small, poorly fitted or top-dose-only effect; inactive means no such curve, though single readings can be large or run the other way.
Potency means the concentration at half of the fitted maximal effect.

Furin (Homo sapiens), sequence (P09958 whole entry, looked up): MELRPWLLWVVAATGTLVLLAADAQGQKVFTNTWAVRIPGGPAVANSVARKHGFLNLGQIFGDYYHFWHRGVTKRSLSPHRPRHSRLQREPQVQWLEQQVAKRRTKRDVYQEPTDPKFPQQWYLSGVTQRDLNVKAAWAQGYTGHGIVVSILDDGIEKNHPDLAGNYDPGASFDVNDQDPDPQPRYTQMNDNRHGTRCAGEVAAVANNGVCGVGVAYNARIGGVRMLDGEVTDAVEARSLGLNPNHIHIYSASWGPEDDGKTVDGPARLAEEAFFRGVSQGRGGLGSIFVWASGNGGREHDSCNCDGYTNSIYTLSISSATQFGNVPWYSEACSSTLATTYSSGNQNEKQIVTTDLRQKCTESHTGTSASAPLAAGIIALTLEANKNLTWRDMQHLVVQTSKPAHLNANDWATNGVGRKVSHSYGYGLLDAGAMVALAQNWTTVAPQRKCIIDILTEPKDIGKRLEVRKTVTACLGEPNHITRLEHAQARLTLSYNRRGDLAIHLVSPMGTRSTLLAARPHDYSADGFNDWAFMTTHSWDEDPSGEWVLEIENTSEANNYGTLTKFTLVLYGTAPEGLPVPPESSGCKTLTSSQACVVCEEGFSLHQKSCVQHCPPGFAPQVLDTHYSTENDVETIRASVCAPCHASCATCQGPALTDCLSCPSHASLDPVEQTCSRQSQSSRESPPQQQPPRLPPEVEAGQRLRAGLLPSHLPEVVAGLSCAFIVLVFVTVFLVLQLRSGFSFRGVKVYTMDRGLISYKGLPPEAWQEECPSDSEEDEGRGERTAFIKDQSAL

In this test the target is Furin (Homo sapiens) (UniProt P09958). Briefly: Furin counterscreen qHTS for Zika virus inhibitors (AID 1347149). Further: nearly all actives have a fitted effect of over 70% in size. Particulars: furin enzymatic counterscreen, fluorogenic substrate; series mostly up to 57.5 µM. The text has this:
Avindra Nath, Ph.D., National Institute of Neurological Disorders and Stroke (NINDS), Bethesda, MD
Radhakrishnan Padmanabhan, Ph.D., Georgetown University (GU), Washington D.C.
Zika Virus causes congenital defects, including microcephaly and is associated with Guillain-Barre syndrome, eningoencephalitis and myelitis in infected adult. […] Using a target-based approach, we hope to establish a screening paradigm to uncover novel, cell-active NS2B-NS3 protease (Zika Virus) specific inhibitors from NCATS' collection of small molecules using qHTS.
Four assay panel was created to identify potential Zika Virus inhibitors. Namely, (1) GU unlinked NS2B-NS3 AMC tagged protease qHTS, (2) GU unlinked NS2B-NS3 Rhodamine tagged protease qHTS, (3) NINDS linked NS2B-NS3 AMC tagged protease qHTS, (4) NINDS linked NS2B-NS3 Rhodamine tagged protease qHTS. Active compounds were re-acquired and re-screened to confirm inhibition. Inhibitors were further screened against various confirmatory and counterscreens in dose response format.
Early Translation Branch (ETB)
National Center for Advancing Translational Sciences (NCATS), Rockville, MD
National Institute of Health (NIH), Bethesda, Maryland
1536-well Furin BOC-RVRR-AMC Protocol:
Human recombinant Furin Serine Protease was purchased from Peprotech (catalog #450-47; full length; Rocky Hill, NJ). Briefly, 3 microL of enzyme (final concentrations of 5 nM), in assay buffer (100 mM HEPES pH 7.0, 1 mM CaCl2 with 0.01% Triton X-100) were dispensed into a 1,536-well solid-bottom black plate (Greiner Bio One, Monroe, NC). Twenty-three nL of compounds (final concentration range 7.28 nM to 114 microM) or control Furin Inhibitor I (Dec-RVKR-CMK; final concentration range 0.248 nM to 8.12 microM) were transferred via Wako Pin-tool (Wako Automation, Richmond, VA). Samples were incubated (RT, protected from light) for 15 minutes followed by a 1 microL substrate addition of BOC-RVRR-AMC (final concentration of 2 microM; Km = ~15 muM90). Plates were then read immediately on a ViewLux High-throughput CCD imager (PerkinElmer, Waltham, MA) equipped with standard UV fluorescence optics (340(30) nm excitation, 450(20) nm emission), then incubated (37C, protected from light) for 15 or 30 minutes (~9% conversion). The change in fluorescence intensity over the 15-minute reaction period was normalized against no-inhibitor and no-enzyme controls and the resulting percent inhibition data were fitted to a 4-parameter Hill equation. Furin Inhibitor I was used as intraplate control.
Background: The purpose of a counterscreen is to sort out artefacts and off-target activity.
In the case of `O=C(O)CC1CCC(c2ccc(-c3ccc(Nc4ccc(C(F)(F)F)nc4)cn3)cc2)CC1` (configuration not stated), the Potency was 78.4 µM (active). Next, `COc1cc(Nc2ccc([N+](=O)[O-])cc2C(=O)O)cc2ccccc12`: “inactive”. Next, `COc1cccc(OC)c1-c1cc(C(=O)N[C@@H](CC(C)C)C(=O)O)nn1-c1ccnc2cc(Cl)ccc12`: “inactive”. Consider `C=C1C2CCC3C(CCC4[C@@]3(C)CCC[C@@]4(C)C(=O)O)(C2)[C@@H]1OC(=O)/C(C)=C\C` (some centres not stated), for which the Potency result is “inactive”. Next, `CCc1nnc(NS(=O)(=O)c2ccc(NC(=S)NC(=O)/C=C/c3ccc(F)cc3)cc2)s1`: “inactive”; `COc1cc2c(c(O)c1OC/C=C(\C)CC/C=C(/C)CCC=C(C)C)CN(C(CCC(=O)O)C(=O)O)C2=O` (configuration not stated): “inactive”; `CC1C(O)C(O)C2C(C(=O)OCCc3ccc(O)cc3)=COC(O[C@@H]3O[C@H](CO)[C@@H](O)[C@H](O)[C@H]3O)C12` (some centres not stated): “inactive”. With `C/C=C/C=C/C=C/C(=O)O[C@@H]1[C@@H](OC)C2=C(C(=O)N(C(CCC(=O)O)C(=O)O)C2)[C@@]2(C)CCCC(C)(C)[C@H]12` (some centres not stated) the entry was “inactive”; with `C/C(=C\CC/C(C)=C/CC[C@]1(C)CCc2cc(O)cc(C)c2O1)CC/C=C(\C)C(=O)O`, “inactive”. Next, `C=C1C2CCC3CC2(CC(O)C2(O)C1CC(OC1OC(CO)C(O)C(O)C1O)C2(C)C)CC3(C)O` (configuration not stated): “inactive”. As for `CC1(C)CC=C(c2cnc3ccccc3c2)c2cc(C(=O)Nc3ccc(C(=O)O)cc3)ccc21`, the Potency was 44.1 µM (active). Take `Cc1ccccc1NC(=O)Nc1ccc(CN2C(=O)N([C@@H](CC(C)C)C(=O)N[C@@H](CC(=O)O)c3ccccc3)C(=O)C2(C)C)cc1`: the Potency entry is “inactive”. With `O=C(O)C1(c2ccc(-c3ccc(Cl)c(Cl)c3)c(F)c2)CC1` the entry was “inactive”. Next, `COc1cc(/C=C/c2ccccc2)c(C(=O)O)c(O)c1CC=C(C)C`: 19.3 µM (active); `C=C1CCC2C(C)(C)CCC[C@]2(C)[C@H]1CC/C(C)=C/C(=O)O` (some centres not stated): “inactive”; `C=CC1(C)C=C2CC[C@H]3[C@@](C)(C(=O)O)CCC[C@]3(C)C2CC1` (some centres not stated): “inactive”. `Cc1ccc2[nH]c(=O)c(C3=NN(C(=O)CCC(=O)O)C(c4ccc(Br)cc4)C3)c(-c3ccccc3)c2c1` (configuration not stated): the Potency is 69.8 µM (active).

Regarding `CC(=O)OC12CC(C)C(OC(=O)c3ccccc3)C1/C=C(/C)C(OC(=O)c1ccccc1)CC(=O)C(C)(C)/C=C/C(C)C2=O` (configuration not stated), the Potency result is “inactive”. Next, `CC(C)CC(c1c(O)c(C=O)c(O)c(C=O)c1O)C1CCC(C)(O)C2CC(C(C)(C)O)CCC12C` (configuration not stated): “inactive”; `O=C(Nc1ccccc1)Nc1ccc(-c2ccc(C(=O)C3CCCC3C(=O)O)cc2)cc1` (configuration not stated): 55.5 µM (active); `COc1cc(Nc2nc3ccccc3nc2NS(=O)(=O)c2cccc(NC(=O)c3ccc(C)c(OC)c3)c2)cc(OC)c1`: “inactive”. For `COc1cccc(CNc2ccc(S(=O)(=O)Nc3nc4ccccc4s3)cc2)c1O`, the Potency entry was “inactive”.
